We go through 23 molecules from the antibiotic and cytotoxicity screens of Wong et al. (2023).

In all, about 39,000 compounds went through this assay and about 3,300 (8.5%) were called active. This is one part of a sample in which actives are shown more often than they occur.

The experiment concerns HepG2. As to the kind of experiment: cytotoxicity call (relative viability < 0.9). Particulars: 10 µM.
Regarding `CC(=O)c1ccc(O)c(C(N)=O)c1`, the cytotoxicity call was “inactive”. The result for `Nc1ccc(S(=O)(=O)c2ccc(N)cc2)cc1` reads “inactive”.

Take `Cc1ccc(S(=O)(=O)Nc2ccc3c(c2)C(=O)N([C@H](C)CO)C[C@@H](C)[C@H](CN(C)C(=O)c2ccccc2)OCCCC[C@@H](C)O3)cc1`: the cytotoxicity call is “inactive”. The result for `CC(=O)N[C@H]1[C@@H](OCc2ccccc2)O[C@H](C(=O)O)[C@@H](OC(C)=O)[C@@H]1OC(C)=O` reads “inactive”; that for `Cc1noc(C)c1NC(=O)N(C)C[C@H]1Oc2ccc(NS(=O)(=O)c3ccccc3)cc2C(=O)N([C@H](C)CO)C[C@@H]1C`, “inactive”. The result for `CN(C)C(=O)CN1C[C@]23CN(Cc4cnn(C)c4)C[C@@H](C[C@@H]2S1(=O)=O)O3` reads “inactive”; that for `N[C@@H](C(=O)O)c1ccc(C(=O)O)c(O)c1`, “inactive”. With `COCC#Cc1ccc2c(c1)O[C@H](CN(C)Cc1ccccc1F)[C@@H](C)CN([C@H](C)CO)S2(=O)=O` the entry was “inactive”; with `C[C@@H]1[C@@H]([Si](C)(C)F)[C@H](CCn2cc([C@H](O)c3ccccc3)nn2)O[C@@]12C(=O)N(c1ccccc1)c1ccccc12`, “active”.

As for `COCc1cc(C)nc2n[nH]c(N)c12`, the cytotoxicity call is “active”. The result for `Cc1noc(C)c1NC(=O)Nc1cccc2c1O[C@@H](CN(C)Cc1ccc(Cl)c(Cl)c1)[C@@H](C)CN([C@H](C)CO)C2=O` reads “inactive”.

Take `COc1ccccc1CN1C(=O)c2ccccc2[C@](Cc2ccccc2I)(C(=O)NCC(C)C)[C@@H]1c1ccc(CO)cc1`: the cytotoxicity call was “inactive”. Take `C[C@H]1CN([C@@H](C)CO)C(=O)c2cc(NC(=O)Nc3cccc4ccccc34)ccc2O[C@H]1CN(C)Cc1ccc(C(F)(F)F)cc1`: the cytotoxicity call was “inactive”. With `C[C@@H]1CN([C@@H](C)CO)S(=O)(=O)c2ccc(C#Cc3ccc(F)cc3)cc2O[C@H]1CN(C)S(C)(=O)=O` the entry was “inactive”; with `Cc1ccc(S(=O)(=O)Nc2ccc3c(c2)C(=O)N([C@H](C)CO)C[C@@H](C)[C@H](CN(C)S(=O)(=O)c2ccc(C)cc2)OCCCC[C@@H](C)O3)cc1`, “inactive”; with `Oc1c(I)cc(Cl)c2cccnc12`, “active”. The result for `CO[C@H]1CN(C)C(=O)c2cc(NC(=O)NC(C)C)ccc2OC[C@H](C)N(Cc2ccc(-c3ccccn3)cc2)C[C@@H]1C` reads “active”. With `C[C@@H]1CCCCO[C@@H](CN(C)Cc2ccc3c(c2)OCO3)[C@@H](C)CN([C@@H](C)CO)C(=O)c2cc(NC(=O)Nc3cccc4ccccc34)ccc2O1` the entry was “inactive”.

As for `CNC(=O)C[C@H]1CC[C@@H]2[C@H](COC[C@H](O)CN2C(=O)Nc2cccc(OC)c2)O1`, the cytotoxicity call is “inactive”.

Turning to `C[C@H]1CN([C@@H](C)CO)C(=O)c2cccc(NC(=O)C3CCCCC3)c2O[C@@H]1CN(C)Cc1ccc(C(=O)Nc2ccccc2N)cc1`, the cytotoxicity call was “inactive”. Regarding `C[C@H]1CN([C@@H](C)CO)C(=O)c2cccc(NC(=O)Nc3ccc(F)cc3)c2O[C@H]1CN(C)CC1CCCCC1`, the cytotoxicity call was “inactive”. The result for `CCC(=O)c1ccc(O)cc1` reads “inactive”.

For `C[C@H]1CN([C@@H](C)CO)S(=O)(=O)c2ccc(-c3cccnc3)cc2O[C@@H]1CN(C)C(=O)NC1CCCCC1`, the cytotoxicity call was “inactive”.
